D3 ag: qHTS of D3 Dopamine Receptor Agonist: qHTS | D(3) dopamine receptor (Homo sapiens), P35462 | D3R DiscoveRx beta-arrestin cells, luminescence, 90 min | max activation, % | actives 0.58% (n = 410,000) | AID 652048, 2013; in the data active means max activation above about 30%
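Agonist mode: compounds and dopamine controls were applied to plated cells for 90 min at 37 degrees C after an overnight attachment at 1500 cells/well. Luminescent read-out followed 30 - 60 minutes at room temperature with DiscoveRx detection reagent.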
IDH1 R132H inh: qHTS for Inhibitors of mutant isocitrate dehydrogenase 1 (IDH1): qHTS; Isocitrate dehydrogenase [NADP] cytoplasmic (Homo sapiens), O75874; IDH1-R132H enzyme, NADPH consumption, diaphorase/resazurin fluorescence; Potency, µM (doses to about 76.6 µM), hits mostly inhibitors; actives 0.093% (n = 390,000); AID 602179, 2012; further: nearly all actives have a fitted effect of over 65% in size
Target sequence (O75874 whole entry R132H, stated change not applied): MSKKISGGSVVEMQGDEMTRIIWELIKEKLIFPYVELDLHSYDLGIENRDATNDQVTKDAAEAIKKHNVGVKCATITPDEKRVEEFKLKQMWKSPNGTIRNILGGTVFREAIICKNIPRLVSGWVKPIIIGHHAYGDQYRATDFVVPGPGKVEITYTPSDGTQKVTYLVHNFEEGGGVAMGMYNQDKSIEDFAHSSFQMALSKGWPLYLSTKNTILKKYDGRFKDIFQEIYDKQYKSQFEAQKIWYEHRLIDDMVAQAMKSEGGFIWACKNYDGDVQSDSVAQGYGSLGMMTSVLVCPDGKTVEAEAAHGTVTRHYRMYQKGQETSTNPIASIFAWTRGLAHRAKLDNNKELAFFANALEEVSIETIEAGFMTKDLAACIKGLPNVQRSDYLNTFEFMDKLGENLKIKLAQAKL
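IDH1-R132H (0.5 ug/mL) preincubated 30 min with compound, then NADPH (0.016 mM) and alpha-KG (2 mM) added; 80 min at RT, pH 7.5. Remaining NADPH coupled via diaphorase/resazurin to fluorescence (540/590 nm); concentration-response curves normalized to no-enzyme control.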
a7 integrin act: qHTS for Activators of Integrin-Mediated Alleviation for Muscular Dystrophy | alpha7betagal myoblasts, beta-gal FDG fluorescence, 48 h | Potency, µM (series often up to 38.3 µM), actives largely listed as activators | AID 624291, 2012 | actives 0.064% (n = 350,000); further: nearly all actives have a fitted effect of over 60% in size
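Alpha7betagal+/- myoblasts (passage 13) were plated 16-24 hr, then exposed to compounds (1:260 dilution of DMSO stock) for 48 hours at 37C. After MPER lysis, β-galactosidase reporter activity was read as FDG fluorescence (ex 480/em 540) after 30 minutes.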
B2AR arrestin: qHTS assay of beta-arrestin-biased ligands of beta2-adrenergic receptor. beta-arrestin recruitment to beta2AR, cell-based reporter. Potency, µM (top dose mostly 46.1 µM), most hits filed as activators. actives 0.02% (n = 330,000); further: nearly all actives have a fitted effect of over 65% in size
DRD3 antagonist: qHTS of D3 Dopamine Receptor Antagonist: qHTS. D(3) dopamine receptor (Homo sapiens), P35462. D3R cells, DiscoveRx beta-arrestin luminescence, antagonist mode; active compounds read low. max response, negative = inhibition, %. actives 2.5% (n = 360,000). AID 652054, 2013; in the data active means max response below about -50%; inconclusive means no clear call, values can overlap the other calls
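Cells plated overnight at 1500 cells/well, then exposed to library compounds with dopamine controls for 90 minutes at 37 degrees C. DiscoveRx reagent added for 30–60 minutes at room temperature; luminescence read, quantitative HTS format.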
Hits are given with their value; i = inactive; ? = inconclusive; nt = no result given. Shown are actives, neighbours in structure and some others; about 2.9% of the full set was active somewhere. Unless noted, the call rests on the fitted dose curve; in most records, active means well fitted curve in the direction sought with a large enough effect; inconclusive means small, poorly fitted or top-dose-only effect, or another doubt; inactive means no such curve, though single readings can be large; an effect the other way counts as inactive or inconclusive.

SMILES | D3 ag | IDH1 R132H inh | a7 integrin act | B2AR arrestin | DRD3 antagonist
O=C1N/C(=N/N=C/c2ccccc2O)SC1Cc1ccc(F)cc1 (configuration not stated) | i | i | i | i | -56
CCOC(=O)c1c(C)n(S(=O)(=O)c2ccc(C)cc2)c2ccc(NS(=O)(=O)c3ccc(C)cc3)cc12 | i | i | nt | nt | nt
C=CCc1ccc(OCCCCNC2CCCC2)c(OC)c1 | i | i | i | i | -69
COc1ccc(C(C)(C)C)cc1NC(=O)COC(=O)c1cc(SC)ccc1Cl | i | i | i | i | i
Cc1ccc(-n2c(C)cc3c2CC(C)(C)CC3=O)cc1C | i | i | i | i | -88.4
CN(c1ccccc1)c1ccc(/C=N/N2CCOCC2)cc1 | i | i | i | i | -52
O=C(C1=C(O)C(=O)N(c2ncccn2)C1c1cccc(Cl)c1)c1ccco1 (configuration not stated) | i | i | i | nt | -74
CCc1ccc(CNC(=O)C(CC)n2nc(C)c3c(C)n(-c4ccccc4)nc3c2=O)cc1 (configuration not stated) | i | i | nt | nt | nt
CN(CCOc1cccc(C(F)(F)F)c1)Cc1ccccc1 | i | i | i | i | -87
C[C@H]1COC(=O)[C@@H](Cc2ccc(F)cc2)C/C=C\C[C@H](CC(=O)NCCO)C(=O)N1 | i | i | i | i | i
COc1ccc(N2C(=O)CC(Sc3nnnn3-c3ccc(F)cc3)C2=O)cc1 (configuration not stated) | i | i | i | i | -59.9
CC1CCCN(CCCOc2ccc(Cl)cc2Br)C1 (configuration not stated) | i | i | i | i | -68
COc1ccc(CNc2nc3c(-c4ccc(C)cc4)nnn3c3ccccc23)cc1 | i | i | nt | nt | nt
COc1ccccc1N1CCN(Cc2cccs2)CC1 | i | i | i | i | -82
CC(CN(C)C)CN1c2ccccc2Sc2ccc(C(F)(F)F)cc21 (configuration not stated) | i | nt | nt | nt | nt
CCN(c1ccccc1)S(=O)(=O)c1c(-c2ccc(C)cc2)csc1C(=O)OC | i | i | nt | nt | nt
O=C(CN1CCC(n2nnc3cc(F)ccc32)CC1)Nc1ccccc1N1CCOCC1 | i | i | i | i | -54.8
COC(=O)N1CCCCC1c1cc(C(=O)Nc2ccc(OC)cc2C)no1 (configuration not stated) | i | nt | nt | nt | i
COc1ccc(CN2C(=O)C(Cc3ccccc3)Nc3ncnc(N4CCCCC4)c32)cc1 (configuration not stated) | i | i | i | i | -53.1
C#CCOCCOCCOCCNc1nc(N2CCN(C(=O)CCCCCCCCCCNC(=O)[C@H]([C@@H](C)CC)n3cc(CCCCCN)nn3)CC2)nc(N2CCN(C(=O)CCCCCCCCCCNC(=O)[C@@H]([C@H](C)CC)n3cc(CCCCCN)nn3)CC2)n1 | nt | nt | nt | i | nt
Cc1cccc(Cn2c(=O)n(-c3cc(C)cc(C)c3)c(=O)c3oc4ccccc4c32)c1 | i | i | nt | nt | nt
c1ccc(N2CCN(Cc3cn4cccnc4n3)CC2)cc1 | i | i | i | i | -59
COc1ccc(CCNc2oc(Cc3cccc4ccccc34)nc2C#N)cc1OC | i | i | i | i | -60
O=C(NCc1ccccc1Cl)c1cnc2sc(N3CCOCC3)nn2c1=O | i | i | nt | nt | nt
O=C(Nc1cccc(C(F)(F)F)c1)c1cc(-c2ccc(Cl)cc2)on1 | i | i | nt | nt | nt
SMILES | D3 ag | IDH1 R132H inh | a7 integrin act | B2AR arrestin | DRD3 antagonist
OCCN1CCN(CCCN2c3ccccc3CCc3ccccc32)CC1 | i | i | i | nt | -125
Clc1nc(NC2CCCCC2)c2cn[nH]c2n1 | i | i | i | nt | i
Cc1cc(O)ccc1-c1cc(C(=O)NCc2ccc(F)cc2)[nH]n1 | i | nt | nt | nt | ?
O=C1C(Cl)=C(NC(=O)c2ccccc2)C(=O)C(Cl)=C1NC(=O)c1ccccc1 | i | i | i | i | -71
COc1cc(C(=O)Nc2ccc(-c3nc4cc(C)c(C)cc4o3)cc2)cc(OC)c1OC | i | i | nt | nt | nt
Cc1cccc(CNC(=O)C2CCN(c3nnc(-n4c(C)ccc4C)s3)CC2)c1 | i | nt | nt | nt | nt
